# Test results as given in PubChem BioAssay (EPA / NIEHS).
# Results filed as inconclusive are left out. Active and inactive are the calls of the source. The calls were made as follows, unless noted: active = hit-call score of the fitted dose curve at least 0.9, where 1 is the maximum; inconclusive = response in the unintended direction; inactive = score below 0.9.
# How the values were obtained:
# [1] = target: human Vitamin D Receptor (VDR), VDR (gene 7421) (UniProt P11473); assay: ATG_VDR_TRANS: Attagene TRANS-FACTORIAL HepG2 Assay for human Vitamin D Receptor (VDR) (AID 2283022)
# In short: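 RT-PCR/capillary electrophoresis read-out of reporter mRNA induction in transiently transfected HepG2; 24 h dosing; chimeric NR-Gal4 (TRANS format); gain-of-signal fit against DMSO baseline.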
# [2] = BSK_3C_SRB: Viability Assessment in the BioMAP Diversity Plus: 3C Assay (AID 2283023; active = hit-call score of the fitted dose curve at least 0.9, where 1 is the maximum; inactive = score below 0.9;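 also: cells read 24 h after compound dosing; fitted both ways against DMSO so a hit may be signal rise or drop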); conditions: primary human endothelial cells (HUVEC)
# In short: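 HUVEC, 24 h post-dose; 10% TCA fix, 0.1% SRB stain, A560 nm. Bidirectional curve fit vs DMSO negative control.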
# [3] = BSK_3C_Vis: BioMAP Diversity Plus: 3C Assay for Morphology Visualization (AID 2283025; active = hit-call score of the fitted dose curve at least 0.9, where 1 is the maximum; inactive = score below 0.9;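 also: light microscopy image of cell morphology used as background control; fitted both ways so gain or loss versus DMSO counts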); conditions: primary human endothelial cells (HUVEC)
# In short: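 Light-microscopy morphology readout, 24 h exposure, human primary umbilical vein endothelium; analysed relative to DMSO with bidirectional fitting.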
# [4] = read-out: Pselectin, SELP (gene 6403); assay: BSK_4H_Pselectin: BioMAP Diversity Plus: 4H Assay for Pselectin Biomarker Activity (AID 2283026; active = hit-call score of the fitted dose curve at least 0.9, where 1 is the maximum; inactive = score below 0.9); conditions: primary human endothelial cells (HUVEC); actives raise or lower the signal
# In short: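 Bidirectional fits against DMSO gave the endpoint. Cells: primary human umbilical vein endothelium, chemical-treated for 24 h before ELISA detection of P-selectin.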
# [5] = read-out: Thrombomodulin, THBD (gene 7056); assay: BSK_3C_Thrombomodulin: BioMAP Diversity Plus: 3C Assay for Thrombomodulin Biomarker Activity (AID 2283029; active = hit-call score of the fitted dose curve at least 0.9, where 1 is the maximum; inactive = score below 0.9); conditions: primary human endothelial cells (HUVEC); actives raise or lower the signal
# In short: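 In a multiplexed primary-cell system, human umbilical vein endothelium received chemical and was assayed 24 h later for thrombomodulin by ELISA. Parallel cultures were SRB-stained (0.1% SRB after 10% TCA fixation, read at 560 nm) to flag cytotoxicity.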
# [6] = read-out: Vascular endothelial growth factor receptor 2 (Homo sapiens) (UniProt P35968); assay: BSK_4H_VEGFRII: BioMAP Diversity Plus: 4H Assay for Vascular endothelial growth factor receptor 2 (VEGFR2) Biomarker Activity (AID 2283031; active = hit-call score of the fitted dose curve at least 0.9, where 1 is the maximum; inactive = score below 0.9); conditions: primary human endothelial cells (HUVEC); actives raise or lower the signal
# In short: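 HUVEC (human primary), 4H system; 24 h post-dose; VEGFRII by ELISA; bidirectional curve fit vs DMSO baseline; gain or loss of signal scored.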
# [7] = read-out: Human Leukocyte Antigen - DR isotype (HLADR), HLA-DRA (gene 3122); assay: BSK_BE3C_HLADR: BioMAP Diversity Plus: BE3C Assay for Human Leukocyte Antigen - DR isotype (HLADR) Biomarker Activity (AID 2283032; active = hit-call score of the fitted dose curve at least 0.9, where 1 is the maximum; inactive = score below 0.9); conditions: primary human bronchial epithelial cells; actives raise or lower the signal
# In short: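 BioMAP BE3C format: human bronchial epithelium, 24 h compound treatment, ELISA detection of HLA-DR, with bidirectional analysis relative to DMSO.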
# [8] = read-out: Vascular cell adhesion molecule 1 (VCAM1), VCAM1 (gene 7412); assay: BSK_4H_VCAM1: BioMAP Diversity Plus: 4H Assay for Vascular cell adhesion molecule 1 (VCAM1) Biomarker Activity (AID 2283033; active = hit-call score of the fitted dose curve at least 0.9, where 1 is the maximum; inactive = score below 0.9); conditions: primary human endothelial cells (HUVEC); actives raise or lower the signal
# In short: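 In this human endothelial (HUVEC) system, biomarker ELISA was run 24 h after compound addition, and total protein in parallel wells was assessed by SRB at 560 nm; DMSO served as negative control.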
# [9] = read-out: Interferon-gamma inducible Protein 10 (IP10), CXCL10 (gene 3627); assay: BSK_BE3C_IP10: BioMAP Diversity Plus: BE3C Assay for Interferon-gamma inducible Protein 10 (IP10) Biomarker Activity (AID 2283034; active = hit-call score of the fitted dose curve at least 0.9, where 1 is the maximum; inactive = score below 0.9); conditions: primary human bronchial epithelial cells; actives raise or lower the signal
# In short: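 BE3C cells (human bronchial epithelial, primary); 24 h exposure; ELISA for IP-10; DMSO-referenced bidirectional fit.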
# [10] = read-out: Monokine induced gamma interferon (MIG), CXCL9 (gene 4283); assay: BSK_BE3C_MIG: BioMAP Diversity Plus: BE3C Assay for Monokine induced gamma interferon (MIG) Biomarker Activity (AID 2283035; active = hit-call score of the fitted dose curve at least 0.9, where 1 is the maximum; inactive = score below 0.9;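 also: MIG protein measured by ELISA in BE3C cultures after 24 h of dosing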); conditions: primary human bronchial epithelial cells; actives raise or lower the signal
# In short: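 ELISA quantified MIG after 24 h exposure of primary bronchial epithelial cultures, analysed in both directions relative to DMSO. Cytotoxicity tracked in parallel cultures by sulforhodamine B staining.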
# [11] = read-out: Transforming growth factor beta 1 (TGFb1), TGFB1 (gene 7040); assay: BSK_BE3C_TGFb1: BioMAP Diversity Plus: BE3C Assay for Transforming growth factor beta 1 (TGFb1) Biomarker Activity (AID 2283036; active = hit-call score of the fitted dose curve at least 0.9, where 1 is the maximum; inactive = score below 0.9); conditions: primary human bronchial epithelial cells; actives raise or lower the signal
# In short: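 TGF-b1 measured via ELISA, 24 h after chemical dosing of human bronchial epithelial cells (BE3C). Overt cytotoxicity assessed in parallel by SRB (0.1%, TCA-fixed, 560 nm); analysis bidirectional relative to DMSO.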
# [12] = read-out: urokinase plasminogen activator (uPA), PLAU (gene 5328); assay: BSK_BE3C_uPA: BioMAP Diversity Plus: BE3C Assay for urokinase plasminogen activator (uPA) Biomarker Activity (AID 2283038; active = hit-call score of the fitted dose curve at least 0.9, where 1 is the maximum; inactive = score below 0.9); conditions: primary human bronchial epithelial cells; actives raise or lower the signal
# In short: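 ELISA read-out of uPA in human lung primary bronchial epithelial cultures, 24 h post-dosing. Gain or loss of signal fitted bidirectionally relative to DMSO baseline; cytotoxicity checked in parallel cultures via SRB total protein stain.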
# [13] = read-out: Urokinase-type plasminogen activator receptor (uPAR), PLAUR (gene 5329); assay: BSK_BE3C_uPAR: BioMAP Diversity Plus: BE3C Assay for Urokinase-type plasminogen activator receptor (uPAR) Biomarker Activity (AID 2283039; active = hit-call score of the fitted dose curve at least 0.9, where 1 is the maximum; inactive = score below 0.9); conditions: primary human bronchial epithelial cells; actives raise or lower the signal
# In short: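 Chemically treated human bronchial epithelial cells (lung primary) are assayed for uPAR by ELISA after 24 h, with data fitted in both directions using DMSO as negative control.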
# [14] = read-out: Interleukin-6 (IL6), IL6 (gene 3569); assay: BSK_CASM3C_IL6: BioMAP Diversity Plus: CASM3C Assay for Interleukin-6 (IL6) Biomarker Activity for (AID 2283040; active = hit-call score of the fitted dose curve at least 0.9, where 1 is the maximum; inactive = score below 0.9); conditions: primary human coronary artery smooth muscle cells; actives raise or lower the signal
# Chain of human Vitamin D Receptor (VDR), VDR (gene 7421) (P11473 whole entry, looked up, the tested form may be a part): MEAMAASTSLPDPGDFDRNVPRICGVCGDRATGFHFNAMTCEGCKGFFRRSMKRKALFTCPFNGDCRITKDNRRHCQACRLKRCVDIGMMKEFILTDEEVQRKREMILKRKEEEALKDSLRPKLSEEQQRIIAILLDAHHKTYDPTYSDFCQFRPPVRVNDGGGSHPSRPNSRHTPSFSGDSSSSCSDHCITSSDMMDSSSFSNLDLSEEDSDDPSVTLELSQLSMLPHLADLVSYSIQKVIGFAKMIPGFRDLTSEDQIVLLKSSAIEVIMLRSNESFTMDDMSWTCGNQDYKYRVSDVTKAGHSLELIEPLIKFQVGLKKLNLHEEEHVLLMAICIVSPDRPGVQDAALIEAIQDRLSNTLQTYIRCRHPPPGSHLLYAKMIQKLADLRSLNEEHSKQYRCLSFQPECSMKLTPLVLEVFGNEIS
smiles,measurement,setting,value
CCCOC(=O)c1c(Cl)c(Cl)c(Cl)c(Cl)c1C(=O)OCCC,outcome,[1],inactive
CCCC(C)C(O)CC (configuration not stated),outcome,[1],inactive
CCOC(=O)[C@@H](C)Oc1ccc(Oc2nc3ccc(Cl)cc3o2)cc1,outcome,[1],inactive
O=[N+]([O-])c1ccc(O)cc1C(F)(F)F,outcome,[1],inactive
Cc1cc(S(=O)(=O)O)ccc1N=Nc1c(O)ccc2ccccc12,outcome,[1],inactive
C=C[Si]1(C)O[Si](C)(C=C)O[Si](C)(C=C)O[Si](C)(C=C)O1 (configuration not stated),outcome,[1],inactive
C=Cc1ccc(C)cc1,outcome,[1],inactive
CCCC(=O)OC(C)(C)Cc1ccccc1,outcome,[1],inactive
Cc1ccc2c(c1)C(=O)OC2=O,outcome,[1],inactive
BrCc1cccc(Oc2ccccc2)c1,outcome,[1],inactive
CCCN(CCC)S(=O)(=O)c1ccc(C(=O)O)cc1,outcome,[1],inactive
CCCC(=O)C(CC)Sc1ccoc1C (configuration not stated),outcome,[1],inactive
CCCCCCCCCC(C)C=O (configuration not stated),outcome,[1],inactive
Brc1ccc(Br)c(Br)c1,outcome,[1],inactive
COc1ccccc1N=Nc1c(S(=O)(=O)O)cc2cc(S(=O)(=O)O)cc(NC(C)=O)c2c1O,outcome,[1],inactive
O=Cc1ccccc1S(=O)(=O)O,outcome,[1],inactive
C[C@H]1O[C@@H](O[C@H]2[C@@H](O)C[C@H](O[C@H]3[C@@H](O)C[C@H](O[C@H]4CC[C@@]5(C)[C@H](CC[C@@H]6[C@@H]5C[C@@H](O)[C@]5(C)[C@@H](C7=CC(=O)OC7)CC[C@]65O)C4)O[C@@H]3C)O[C@@H]2C)C[C@H](O)[C@@H]1O,outcome,[1],inactive
CCCC(O)C(O)CO (configuration not stated),outcome,[1],inactive
CC(C)(C)OC(=O)c1ccc(O)cc1,outcome,[1],inactive
O=C(c1ccccc1)C(O)c1ccccc1 (configuration not stated),outcome,[1],inactive
O=C1CCCC=CCCCCCCCCCC1,outcome,[1],inactive
ON=C1CCCCC1,outcome,[1],inactive
CCCCCCCCCCCC(=O)OCC(O)CO (configuration not stated),outcome,[1],inactive
CC1C2CC(CC2C2CCCC(O)C2)C1(C)C (configuration not stated),outcome,[1],inactive
O=C(Nc1ccc2c(c1)Cc1ccccc1-2)C(F)(F)F,outcome,[1],inactive
ClC(c1ccccc1)(c1ccccc1)c1ccccc1,outcome,[1],inactive
COc1ccc(N)c([N+](=O)[O-])c1,outcome,[1],inactive
C=Cc1ccncc1,outcome,[1],inactive
OCCOCCN1CCN(C2=Nc3ccccc3Sc3ccccc32)CC1,outcome,[1],inactive
CC(=O)O[C@@H]1C[C@@H]2CC[C@@]1(C)C2(C)C,outcome,[1],inactive
CCCCC1(COC(=O)CCC(=O)O)C(=O)N(c2ccccc2)N(c2ccccc2)C1=O,outcome,[1],inactive
C[Si]1(C)O[Si](C)(C)O[Si](C)(C)O1,outcome,[1],inactive
COC(=O)c1ccc(OC)cc1,outcome,[1],inactive
c1ccc(CCc2ccccc2)cc1,AC50,[2],30.5 µM (active)
same,AC50,[3],8.8 µM (active)
same,AC50,[4],35.7 µM (active)
same,AC50,[5],20 µM (active)
same,outcome,[6],inactive
same,AC50,[7],30.3 µM (active)
same,AC50,[8],35.9 µM (active)
same,AC50,[9],29.7 µM (active)
same,outcome,[10],inactive
same,AC50,[11],27.8 µM (active)
same,AC50,[12],28.9 µM (active)
same,AC50,[13],20 µM (active)
same,AC50,[14],26.8 µM (active)
COc1ccc(N=Nc2cc(C)c(N=Nc3ccc(S(=O)(=O)O)cc3)cc2OC)cc1,outcome,[1],inactive
